Bioassay records (PubChem BioAssay)
In the library only some 10% were active in any assay of this set; here they are far more common.
MCF10A rereplic – A quantitative high throughput screen for small molecules that induce DNA re-replication in MCF 10a normal breast cells; MCF 10A DNA re-replication, Hoechst nuclear intensity, 48 h; Potency, µM (top dose mostly 46.1 µM), hits mostly activators; 350,000 compounds, 2.9% hits; AID 624296, 2012; note: nearly all actives have a fitted effect of over 50% in size
SW480 rereplic – A quantitative high throughput screen for small molecules that induce DNA re-replication in SW480 colon adenocarcinoma cells. SW480 DNA re-replication, Hoechst DNA content imaging, 48 h. Potency, µM (highest dose often 46.1 µM), most hits filed as activators. 340,000 compounds, 1.8% hits. AID 624297, 2012; note: nearly all actives have a fitted effect of over 55% in size
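Compounds, transferred as 23 nL by pin tool, were incubated with cells for 48 hr; DNA content per nucleus was then quantified by Hoechst staining and fluorescence plate imaging.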
VP16 counter – VP16 counterscreen qHTS for inhibitors of ROR gamma transcriptional activity | 310,000 compounds, 3.5% hits | Drosophila S2 Gal4-VP16 UAS-luciferase, luminescence, 20 h | Potency, µM (doses to about 53.6 µM), actives largely listed as inhibitors;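 note: Gal4-VP16 expression switched on by copper sulfate through the metallothionein promoter; nearly all actives have a fitted effect of over 50% in size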
KB-3-1 tox – qHTS assay for MDR1-selective chemotherapeutics: Primary screen using the parental adenocarcinoma cell KB-3-1. KB-3-1 viability, CellTiter-Glo ATP luminescence, 72 h. Potency, µM (highest dose often 46.1 µM), usual class: cytotoxic. 400,000 compounds, 1.4% hits; note: nearly all actives have a fitted effect of over 60% in size
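Screening of KB-3-1 cells (DMEM, 10% FBS, phenol-red free) ran from lowest to highest compound concentration; after 72 h at 37 °C viability was read luminescently and curves fitted.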
RORgamma inh – qHTS for inhibitors of ROR gamma transcriptional activity; Nuclear receptor ROR-gamma (Mus musculus), P51450; 310,000 compounds, 5.4% hits; Drosophila S2 Gal4-RORgamma UAS-luciferase reporter, 20 h; AID 2551, 2010; Potency, µM (series often up to 53.6 µM), usual class: inhibitors; note: nearly all actives have a fitted effect of over 60% in size
Target sequence (P51450 whole entry, looked up, the tested form may be a part): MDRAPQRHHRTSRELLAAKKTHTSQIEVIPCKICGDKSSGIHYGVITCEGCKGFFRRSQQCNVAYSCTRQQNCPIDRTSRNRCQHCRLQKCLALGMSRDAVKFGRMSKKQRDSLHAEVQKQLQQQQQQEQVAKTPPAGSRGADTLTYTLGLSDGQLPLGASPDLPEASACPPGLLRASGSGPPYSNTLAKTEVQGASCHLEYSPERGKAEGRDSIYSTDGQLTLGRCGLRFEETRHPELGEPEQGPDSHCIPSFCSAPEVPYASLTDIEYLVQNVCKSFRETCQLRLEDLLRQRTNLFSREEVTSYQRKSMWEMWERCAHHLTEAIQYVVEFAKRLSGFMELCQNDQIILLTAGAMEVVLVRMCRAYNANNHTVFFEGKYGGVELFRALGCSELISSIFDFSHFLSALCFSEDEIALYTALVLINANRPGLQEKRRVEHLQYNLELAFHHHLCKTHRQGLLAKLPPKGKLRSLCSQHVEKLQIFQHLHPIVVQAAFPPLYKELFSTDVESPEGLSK
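Stable Schneider cell line, Gal4 DNA-binding domain fused to ROR gamma, UAS-luciferase. Cmpd 1 hr RT → CuSO4 700 uM final → 20 hr RT → luciferase reagent 10 min → luminescence.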
KB-V1 cytotox – qHTS assay for MDR1-selective chemotherapeutics: Primary screen using the drug-selected MDR subline cells KB-V1; KB-V1 MDR cells viability, CellTiter-Glo, 72 h; Potency, µM (highest dose often 46.1 µM), most hits filed as cytotoxic; 400,000 compounds, 3.4% hits; note: nearly all actives have a fitted effect of over 60% in size
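Cytotoxicity via CellTiter-Glo luminescence after 72 h compound exposure at 37 degrees C. Cells: drug-selected KB-V1 line, DMEM phenol-red free plus 10% FBS. Compounds tested at multiple concentrations; normalized data fitted to concentration-effect curves.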
A number is an active result; - = inactive; ? = inconclusive; . = no result shown. Calls come from the whole dose curve; as a rule, active = well fitted curve in the direction sought with a large enough effect; inconclusive = small, poorly fitted or top-dose-only effect, or another doubt; inactive = no such curve, though single readings can be large; an effect the other way counts as inactive or inconclusive.

SMILES	MCF10A rereplic	SW480 rereplic	VP16 counter	KB-3-1 tox	RORgamma inh	KB-V1 cytotox
COC(=O)c1cc(-c2ccc(C)o2)nc2ccccc12	23µM	16µM	?	-	?	?
CCCOc1ccc(CNC(=O)C(CC)n2nc(C)c3sc4ccccc4c3c2=O)cc1 (configuration not stated)	.	.	.	-	.	-
COc1cc(/C=N/Nc2ccc(C(F)(F)F)cn2)ccc1O	-	-	-	-	-	-
O=C(Nc1cccc(Cl)c1Cl)c1snnc1-c1ccccc1	-	-	-	-	-	?
Cc1nnc(NC(=O)c2cccc(S(=O)(=O)N3CCCC3)c2)s1	-	-	-	-	-	-
CSCC[C@H](NC(=O)[C@H](CC(C)C)NC(=O)CNC(=O)[C@@H]1CCCN1C(=O)[C@H](Cc1ccccc1)NC(=O)[C@H](Cc1ccccc1)NC(=O)[C@H](CC(=O)O)NC(=O)[C@H](Cc1cnc[nH]1)NC(=O)[C@H](CCSC)NC(=O)[C@@H](N)CC(=O)O)C(N)=O	.	.	-	.	-	.
CCOC(=O)C1=C(COC(=O)CCOc2ccc(C)cc2)NC(=O)NC1C (configuration not stated)	18µM	?	.	-	.	-
COc1ccccc1NC(c1ccc(Cl)cc1)c1nnc(-c2cccc(F)c2)o1 (configuration not stated)	.	.	.	?	.	-
Cc1cccc(NC(=O)c2ccc(NCCc3ccccc3)c([N+](=O)[O-])c2)c1	-	-	-	-	?	-
Cc1cccc(NC(=S)NC(=O)C2CC2)c1	.	.	?	.	7.94µM	.
CCOc1ccccc1C(=O)N/N=C/c1cccc2cccnc12	-	?	?	?	5µM	?
COc1ccc(CNC(=O)c2cn(Cc3ccccc3OC)c(=O)s2)cc1	.	.	.	-	.	7.3µM
CC(C)CC(=O)NC(NC(=S)Nc1cccc2cccnc12)C(Cl)(Cl)Cl (configuration not stated)	-	-	-	?	?	-
CC(C)NC(=S)N/N=C1\CCCCc2ccccc21	-	-	2µM	-	0.79µM	-
COc1ccc(C2(O)CCN(Cc3nnnn3Cc3ccc(C)cc3)CC2)cc1	21µM	?	-	-	-	-
CCc1c(C(=O)N/N=C/c2ccco2)nnn1-c1nonc1N	-	-	-	-	?	-
CC(C)(C)C(=O)Nc1ccccc1N1CCN(C(=O)c2ccc(Cl)cc2)CC1	-	-	-	-	-	-
Cc1cccc(NC(=S)NC2CC3C=CC2C3)c1 (configuration not stated)	-	-	11.2µM	-	5.01µM	-
CCCCC(=O)Nc1ccnc(-c2cccnc2)n1	-	-	-	-	-	16µM
CCOC(=O)c1c(-c2ccc(C)s2)csc1NC(=O)c1cccs1	-	-	-	-	-	-
Cc1ccc2cc(C)c3nnc(SCC(=O)Nc4nc5c(s4)CCCC5)n3c2c1C	?	?	-	-	-	18.4µM
C=CCN=C1S/C(=C\c2ccc(N(C)C)cc2)C(=O)N1CC=C	18µM	?	-	-	-	-
